Compound activity from PubChem.
Sampled rows, rich in hits. Any-hit rate of the full collection: about 10%.
FLuc inh-1: blocks purified firefly luciferase enzyme activity; Potency, µM (highest dose often 115 µM), hits mostly inhibitors; purified P. pyralis luciferase, luminescence, biochemical; AID 1347043; 76,000 tested, 2.5% active; P08659; note: nearly all actives have a fitted effect of over 65% in size
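Purified P. pyralis luciferase (10nM final) in 50mM Tris acetate pH 7.5, 10mM Mg acetate, 0.01% Tween-20, 0.05% BSA with 10uM D-luciferin and 10uM ATP. Compounds titrated qHTS. Luminescence imaged on CCD.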
HEK cytotox: kills HEK 293 cells; Potency, µM (titrated, usually from 115 µM), hits mostly inhibitors; AID 1345083; HEK 293 viability, ATP luminescence (CellTiter-Glo), 48-72 h; 94,000 tested, 6.6% active; note: nearly all actives have a fitted effect of over 60% in size
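Luminescence from cellular ATP, measured with CellTiter-Glo, indicates HEK 293 viability. Cells plated at 250 cells/well are treated with compound for 48 or 72 hr at 37 degree Celsius before reagent addition.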
GPT2 inh: inhibitors of human GPT2 alanine aminotransferase | Q8TD30 | Recombinant GPT2, coupled pyruvate oxidase/HRP Amplex Red fluorescence | Potency, µM (top dose mostly 57.7 µM), hits mostly inhibitors | 100,000 tested, 0.25% active; note: nearly all actives have a fitted effect of over 60% in size
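GPT2 10ng/uL, a-KG 250uM, L-Ala 2mM, HEPES pH7.5 + 0.0001% Tween; 30 min RT. Then Amplex mix (PO/HRP/ThPP), 30 min RT dark, fluorescence. AOA 50uM used as positive control.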
NPR1 antag: human Npr1 receptor antagonism; P16066; HEK293 hNpr1 GloSensor cGMP, ANP-stimulated luminescence; Potency, µM (top dose mostly 46.3 µM), actives largely listed as inhibitors; 76,000 tested, 1.6% active; AID 1347048; calls by dose curve; note: nearly all actives have a fitted effect of over 60% in size
Target sequence (P16066 whole entry, looked up): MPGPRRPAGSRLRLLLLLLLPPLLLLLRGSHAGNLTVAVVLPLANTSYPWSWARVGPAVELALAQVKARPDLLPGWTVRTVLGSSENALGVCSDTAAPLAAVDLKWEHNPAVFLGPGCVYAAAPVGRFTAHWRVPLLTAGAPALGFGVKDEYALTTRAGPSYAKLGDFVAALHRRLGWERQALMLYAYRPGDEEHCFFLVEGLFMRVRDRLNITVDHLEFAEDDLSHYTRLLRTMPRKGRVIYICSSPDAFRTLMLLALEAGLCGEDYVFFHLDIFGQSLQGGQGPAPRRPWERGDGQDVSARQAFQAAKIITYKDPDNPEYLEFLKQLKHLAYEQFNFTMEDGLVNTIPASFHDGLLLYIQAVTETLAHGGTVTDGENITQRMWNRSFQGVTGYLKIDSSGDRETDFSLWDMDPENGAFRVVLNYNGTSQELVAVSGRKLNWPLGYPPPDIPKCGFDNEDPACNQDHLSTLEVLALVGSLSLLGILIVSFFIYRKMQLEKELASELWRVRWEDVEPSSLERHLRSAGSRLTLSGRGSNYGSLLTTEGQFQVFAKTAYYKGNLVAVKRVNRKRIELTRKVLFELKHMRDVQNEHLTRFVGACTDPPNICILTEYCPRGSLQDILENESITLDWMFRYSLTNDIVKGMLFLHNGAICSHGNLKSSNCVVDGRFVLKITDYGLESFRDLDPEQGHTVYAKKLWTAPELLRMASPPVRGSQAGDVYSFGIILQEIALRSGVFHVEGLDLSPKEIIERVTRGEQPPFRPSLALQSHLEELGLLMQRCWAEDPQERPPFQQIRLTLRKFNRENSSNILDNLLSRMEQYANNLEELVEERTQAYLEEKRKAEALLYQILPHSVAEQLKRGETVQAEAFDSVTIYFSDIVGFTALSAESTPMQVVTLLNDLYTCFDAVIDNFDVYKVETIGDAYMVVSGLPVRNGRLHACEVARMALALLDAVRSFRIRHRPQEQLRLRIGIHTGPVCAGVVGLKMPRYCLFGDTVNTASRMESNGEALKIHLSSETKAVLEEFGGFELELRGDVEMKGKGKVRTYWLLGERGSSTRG
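HEK293 cells stably expressing human Npr1 and cGMP GloSensor pGS-40F, loaded 2 h with 2% GloSensor reagent, given compound 30 min at room temperature. Luminescence read before and 20 min after 0.1 nM hNppA.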
NIH3T3 tox: cytotoxic compounds in NIH 3T3 cells; NIH 3T3 viability, CellTiter-Glo ATP luminescence, 48-72 h; Potency, µM (doses to about 96.7 µM), actives largely listed as inhibitors; 94,000 tested, 4.3% active; AID 1345082; note: nearly all actives have a fitted effect of over 55% in size
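Cells were seeded at 400 per well, treated with pin-transferred compound, and kept 48 or 72 hr at 37 °C before CellTiter-Glo addition and luminescence imaging of cellular ATP.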
FLuc SDR no ATP: firefly luciferase binding stabilization, ATP absent; Purified FLuc-C-HiBiT, Nano-Glo HiBiT luminescence, no ATP; AID 1963318; 1,300 tested, 7.8% active; shares compounds with FLuc inh-1; Potency, µM (highest dose often 32.7 µM), most hits filed as activators; note: nearly all actives have a fitted effect of over 55% in size
FLuc SDR ATP: stabilizes firefly luciferase with ATP present | shares compounds with FLuc inh-1 | Potency, µM (highest dose often 32.7 µM), most hits filed as activators | AID 1963319 | 1,300 tested, 8.7% active | purified FLuc-C-HiBiT + ATP, HiBiT complementation luminescence;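 note: signal reports ligand binding via conformational change of the enzyme rather than luciferase catalysis; nearly all actives have a fitted effect of over 55% in size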
FLuc inh-2: blocks firefly luciferase enzymatic activity; purified FLuc-C-HiBiT enzyme, luciferin luminescence; Potency, µM (series often up to 32.7 µM), hits mostly inhibitors; shares compounds with FLuc inh-1; 1,300 tested, 42% active; note: nearly all actives have a fitted effect of over 70% in size
Each line names hits and unclear results; the compound was inactive in the other large screens (follow-up assays come after a bar, where shown). Unless noted, calls come from the whole dose curve; as a rule, active = well fitted curve in the direction sought with a large enough effect; inconclusive = small, poorly fitted or top-dose-only effect, or another doubt; inactive = no such curve, though single readings can be large; an effect the other way counts as inactive or inconclusive.

COc1ccc(C(=O)N[C@@H]2CCC[C@@H]2C(=O)NC2CCCCCC2)cn1	none
O=c1n(-c2ccc(C(F)(F)F)cc2)nc2n1CCN(Cc1ccccn1)C2	FLuc inh-1 inconclusive, HEK cytotox inconclusive, NIH3T3 tox inconclusive
Cc1cccc(NC(=O)C2CCN(C(=O)c3ncn4c3COC(c3ccccc3)C4)CC2)c1 (stereo not given)	FLuc inh-1 3.2µM | FLuc SDR no ATP inactive | FLuc SDR ATP 2µM | FLuc inh-2 2.5µM
c1cncc(Nc2cc3c(cn2)CN(Cc2cnc[nH]2)CCN3)c1	none (no result: FLuc inh-1, HEK cytotox, GPT2 inh, NPR1 antag, NIH3T3 tox) | FLuc SDR no ATP inactive | FLuc SDR ATP inactive | FLuc inh-2 inactive
Cc1ccc(NC(=O)c2ccc3c(c2)N(C)C2CCCN2C3=O)cc1F (stereo not given)	FLuc inh-1 1.3µM, HEK cytotox inconclusive, NPR1 antag inconclusive | FLuc SDR no ATP inactive | FLuc SDR ATP 4.4µM | FLuc inh-2 8.8µM
CC(C)(C)C(=O)N1CCC2(CC1)CC(c1cccc(C(F)(F)F)c1)=NO2	HEK cytotox inconclusive (no result: FLuc inh-1, GPT2 inh, NPR1 antag)
Cc1nc(-c2cn(C3CCCN(C(=O)c4cccc(C#N)c4)C3)nn2)no1 (stereo not given)	none
O=C(Cc1ccc(Cl)cc1)N1CCC(N2CC3CC(C2)[C@H]2CCCC(=O)N2C3)CC1 (stereo not given in full)	none
CN(Cc1nccs1)c1ccc(-c2nc(-c3ccccc3F)no2)cn1	FLuc inh-1 2.8µM, HEK cytotox inconclusive, NPR1 antag inconclusive | FLuc SDR no ATP inactive | FLuc SDR ATP inactive | FLuc inh-2 inconclusive
Cc1[nH]cnc1CN1CCNc2cc(Nc3ccccc3)ncc2C1	FLuc inh-1 6.3µM, HEK cytotox inconclusive, NIH3T3 tox inconclusive | FLuc SDR no ATP inactive | FLuc SDR ATP inactive | FLuc inh-2 inconclusive
CSc1ccc(-c2ccc3c(c2)C(=O)N2CC[C@H](NC(=O)c4cccs4)[C@H]2C(=O)N3)cc1	FLuc inh-1 6.3µM | FLuc SDR no ATP inactive | FLuc SDR ATP inactive | FLuc inh-2 inconclusive
CC(Oc1ccccc1F)C(=O)Nc1ccc(-c2nc3ccccc3s2)cc1 (stereo not given)	none (no result: FLuc inh-1, HEK cytotox, GPT2 inh, NPR1 antag, NIH3T3 tox) | FLuc SDR no ATP inactive | FLuc SDR ATP inactive | FLuc inh-2 inconclusive
Oc1ccccc1CN1CCNc2cc(Nc3ccccc3)ncc2C1	FLuc inh-1 5.6µM, HEK cytotox 28µM, NIH3T3 tox 32µM | FLuc SDR no ATP inactive | FLuc SDR ATP inactive | FLuc inh-2 inconclusive
COc1ccc(CNC(=O)Nc2cccc(-c3ccc(N4CCOCC4)nn3)c2)cc1	FLuc inh-1 0.89µM, HEK cytotox inconclusive | FLuc SDR no ATP inconclusive | FLuc SDR ATP inconclusive | FLuc inh-2 2µM
O=C(Nc1ccc(-c2nc3ccccc3s2)cc1)c1c(F)c(F)c(F)c(F)c1F	none (no result: FLuc inh-1, HEK cytotox, GPT2 inh, NPR1 antag, NIH3T3 tox) | FLuc SDR no ATP inactive | FLuc SDR ATP inactive | FLuc inh-2 inactive
CN(C)c1ncc2c(n1)C(C)(C(=O)NCc1ccc3c(c1)OCO3)CCC2 (stereo not given)	HEK cytotox inconclusive, NIH3T3 tox inconclusive
O=C(NCC1CC1)c1cc(-c2cccs2)c2cccn2n1	HEK cytotox 71µM, NIH3T3 tox inconclusive (no result: FLuc inh-1, NPR1 antag)
CN1CCN(c2ccc(-c3cccc(N)c3)nn2)CC1	FLuc inh-1 11µM, NPR1 antag inconclusive | FLuc SDR no ATP inactive | FLuc SDR ATP inconclusive | FLuc inh-2 6.2µM
CC1(C)CC[C@]2(C(=O)O[C@@H]3O[C@H](CO)[C@@H](O)[C@H](O)[C@H]3O)CC[C@]3(C)C(=CCC4[C@@]5(C)CC[C@H](O[C@@H]6O[C@H](C(=O)O)[C@H](O)[C@H](O)[C@H]6O)C(C)(C)C5CC[C@]43C)[C@@H]2C1 (stereo not given in full)	none (no result: FLuc inh-1, HEK cytotox, NPR1 antag, NIH3T3 tox)
O=C(Nc1cccc(-c2ccc(N3CCOCC3)nn2)c1)Nc1ccccc1F	FLuc inh-1 1.6µM, HEK cytotox 18µM, NPR1 antag inconclusive, NIH3T3 tox inconclusive | FLuc SDR no ATP inconclusive | FLuc SDR ATP inconclusive | FLuc inh-2 2.8µM
CCN(C(=O)Cn1cccc1-c1nc(-c2ccccc2)no1)c1cccc(C)c1	HEK cytotox inconclusive, NIH3T3 tox inconclusive
CC(Cn1cccn1)Nc1ccc(-c2nc(-c3ccccc3F)no2)cn1 (stereo not given)	FLuc inh-1 3.5µM, HEK cytotox 45µM, NPR1 antag inconclusive, NIH3T3 tox inconclusive | FLuc SDR no ATP inactive | FLuc SDR ATP inconclusive | FLuc inh-2 9.9µM
O=C(C1CCCC1)N1CCCN(c2ccc3nnc(C4CC4)n3n2)CC1	none (no result: FLuc inh-1, GPT2 inh, NPR1 antag)
O=C(c1ccccc1)N1CCn2c(nn(-c3cccc(Cl)c3)c2=O)C1	none (no result: FLuc inh-1, NPR1 antag)
CC#CCn1cc2c3c(cccc31)[C@H](CC(C)C)N[C@H](C(=O)N1CCN(CCO)CC1)C2	HEK cytotox inconclusive, NIH3T3 tox inconclusive
CCc1ccc(C(=O)Nc2ccc3c(N4CCOCC4)ncnc3c2)cc1	FLuc inh-1 10µM, HEK cytotox inconclusive, NIH3T3 tox 8.9µM | FLuc SDR no ATP inconclusive | FLuc SDR ATP inconclusive | FLuc inh-2 7.9µM
O=C(Nc1cccc(-c2ccc(N3CCCC3)nn2)c1)c1c(F)cccc1F	FLuc inh-1 7.1µM, HEK cytotox 40µM, NIH3T3 tox inconclusive | FLuc SDR no ATP inconclusive | FLuc SDR ATP inconclusive | FLuc inh-2 8.8µM
CCc1ccc(N2CC(c3noc(-c4cc(OC)c(OC)c(OC)c4)n3)CC2=O)cc1 (stereo not given)	HEK cytotox inconclusive, NIH3T3 tox inconclusive
COc1cccc(C(=O)NC(C(=O)N2CCCCC2)C2CCN(C(=O)c3ccc(Cl)cc3)CC2)c1 (stereo not given)	HEK cytotox inconclusive
O=C(NCc1ccc(F)cc1)Nc1cccc(-c2ccc(N3CCOCC3)nn2)c1	FLuc inh-1 1.3µM, HEK cytotox inconclusive, NPR1 antag inconclusive | FLuc SDR no ATP inconclusive | FLuc SDR ATP inconclusive | FLuc inh-2 1.8µM
Nc1nc(N2CCC3(CC2)NC(=O)CC3C(=O)O)c2[nH]cnc2n1 (stereo not given)	none | FLuc SDR no ATP inactive | FLuc SDR ATP inactive | FLuc inh-2 inactive
COc1ccc(NC(=O)Nc2cccc(-c3ccc(N4CCOCC4)nn3)c2)cc1	FLuc inh-1 1.1µM, HEK cytotox inconclusive, NPR1 antag 10µM | FLuc SDR no ATP inconclusive | FLuc SDR ATP inconclusive | FLuc inh-2 1.8µM
O=C(Nc1ccc(F)cc1)Nc1cccc(-c2ccc(N3CCOCC3)nn2)c1	FLuc inh-1 0.89µM, HEK cytotox inconclusive, NPR1 antag inconclusive, NIH3T3 tox inconclusive | FLuc SDR no ATP inconclusive | FLuc SDR ATP inconclusive | FLuc inh-2 2µM
